# Experimental data taken from PubChem BioAssay (Tox21).
# Values without a mark were called inactive. Inconclusive results are not listed. A call without a number means that no potency is given here. Calls of active or inactive are those of the source. Unless noted, calls follow the shape of the dose curve; as a rule, active = well fitted curve in the direction sought with a large enough effect in the repeat runs; inconclusive = weak or mixed curves; inactive = no such curve, though single readings can be large; an effect the other way counts as inactive or inconclusive.
# Key:
# [1] = target: Thyrotropin receptor (Homo sapiens) (UniProt P16473); assay: qHTS assay to identify small molecule agonists of the thyroid stimulating hormone receptor (TSHR) signaling pathway (AID 1224843; calls by dose curve; also: nearly all actives have a fitted effect of over 45% in size)
# Outline: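 HEK293 cells stably bearing the thyrotropin receptor were plated at 800 cells/well and challenged with compound (30 min, RT). Accumulated cAMP was quantified via cAMP-d2 competing for cryptate-tagged antibody.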
# [2] = qHTS assay to identify small molecule agonists of the hypoxia (HIF-1) signaling pathway - cell viability counter screen (AID 1224844; calls by dose curve; also: nearly all actives have a fitted effect of over 50% in size)
# Outline: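 Tox21 10K compounds were added to HRE-bla ME-180 cells (0.5% dialyzed FBS) and incubated 17 hrs at 37C; ATP-based CellTiter-Glo luminescence then reported cell viability in the same wells.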
# [3] = qHTS assay to identify small molecule agonists of H2AX (AID 1224845; active = well fitted activation curve with a large enough effect in the signal ratio in the repeat runs, not every such curve was filed as active; the % refers to the signal ratio)
# Outline: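 Phospho-H2AX Ser139 measured by HTRF (ex 320 nm; em 665 and 620 nm) after 24 hr antibody incubation. Compounds, 15 concentrations, 0.76% DMSO, were applied to CHO-K1 cells for 3hr at 37C before lysis.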
# [4] = qHTS assay to identify small molecule agonists of the hypoxia (HIF-1) signaling pathway (AID 1224846; active = well fitted activation curve with a large enough effect in the signal ratio in the repeat runs, not every such curve was filed as active; the % refers to the signal ratio)
# Outline: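 Steps: seed ME-180 HRE-bla cells (2,000/well, 0.5% dialyzed FBS); incubate 5 hrs at 37C; pin-transfer compounds or DMSO; incubate 17 hrs; add LiveBLAzer B/G substrate CCF4-AM; measure reporter activation by FRET.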
# [5] = qHTS assay to identify small molecule agonists of H2AX - cell viability counter screen (AID 1224847; calls by dose curve; also: top concentration of the series differs between compounds; nearly all actives have a fitted effect of over 30% in size)
# Outline: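 Read-out: CellTiter-Glo luminescence, 30 min RT. Cells: wild-type CHO-K1, 1000/well, 10% FBS, plated overnight at 37C. Treatment: 15 concentrations, 3 hr, 37C, 0.76% DMSO.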
# [6] = qHTS RealTime-Glo MT Cell Viability Assay in HepG2 cells - 24 hour (AID 1224867); also: nearly all actives have a fitted effect of over 50% in size
# Outline: (§1)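 Compound treatment began 5 h after plating HepG2 cells (600/well) with NanoLuc luciferase and prosubstrate. Plates stayed at 37 C for 40 h; luminescence was captured at six time points, 0 h through 40 h.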
# [7] = A CellTox Green Cytotoxicity Assay to monitor cytotoxicity in HEK293 cells - 0 hour (AID 1224869); also: nearly all actives have a fitted effect of over 50% in size
# Outline: (§2)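 Cytotoxicity was tracked continuously in HEK293 cells by a DNA-binding dye excluded from viable cells. Compounds were transferred in DMSO 5 h after seeding; fluorescence was recorded at intervals up to 40 h.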
# [8] = qHTS RealTime-Glo MT Cell Viability Assay in HepG2 cells - 40 hour (AID 1224870); also: nearly all actives have a fitted effect of over 50% in size
# Outline: (§3)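 Real-time viability: cells seeded at 600 per well together with NanoLuc and cell-permeant prosubstrate, compounds added after 5 h incubation. Luminescence tracked at 0, 8, 16, 24, 32 and 40 h of exposure.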
# [9] = A CellTox Green Cytotoxicity Assay to monitor cytotoxicity in HEK293 cells - 40 hour (AID 1224871); also: nearly all actives have a fitted effect of over 45% in size
# Outline: as §2
# [10] = qHTS RealTime-Glo MT Cell Viability Assay in HEK293 cells - 16 hour (AID 1224872)
# Outline: (§4)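 Quantitative high-throughput screen of the Tox21 10K library in HEK293: cells and RealTime-Glo reagents plated together, compound added at 5 h, luminescence monitored through 40 h at 37 C.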
# [11] = qHTS RealTime-Glo MT Cell Viability Assay in HEK293 cells - 40 hour (AID 1224874); conditions: RealTime-Glo luminescence; max response: active compounds read low; also: nearly all actives have a fitted effect of over 50% in size
# Outline: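 Nonlytic bioluminescent viability monitoring. HEK293 at 600 cells/well with reagent; 5 h settle; compound transfer by pintool; plates held at 37 C and read at set time points.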
# [12] = A CellTox Green Cytotoxicity Assay to monitor cytotoxicity in HEK293 cells - 24 hour (AID 1224875); also: nearly all actives have a fitted effect of over 45% in size
# Outline: as §2
# [13] = A CellTox Green Cytotoxicity Assay to monitor cytotoxicity in HepG2 cells - 16 hour (AID 1224876); also: nearly all actives have a fitted effect of over 45% in size
# Outline: (§5)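 Real-time, homogeneous cytotoxicity readout: dead-cell DNA staining by CellTox Green in HepG2 monolayers, fluorescence measured at timed intervals up to 40 h of continuous compound exposure.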
# [14] = qHTS RealTime-Glo MT Cell Viability Assay in HepG2 cells - 32 hour (AID 1224877); also: nearly all actives have a fitted effect of over 55% in size
# Outline: as §1
# [15] = A CellTox Green Cytotoxicity Assay to monitor cytotoxicity in HepG2 cells - 24 hour (AID 1224878); also: nearly all actives have a fitted effect of over 45% in size
# Outline: as §5
# [16] = A CellTox Green Cytotoxicity Assay to monitor cytotoxicity in HepG2 cells - 40 hour (AID 1224879); also: nearly all actives have a fitted effect of over 40% in size
# Outline: as §5
# [17] = qHTS assay to identify small molecule antagonists of the estrogen related receptor (ERR) signaling pathway from Tox21 library (AID 1224848); also: nearly all actives have a fitted effect of over 50% in size; also: potency is read from the fitted curve at half-maximal effect
# Outline: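 Reading was by luminescence 30 min after ONE-Glo addition. Before that, ERR cells at 2,000 per well had rested 6 h at 37 C/5% CO2 and then received pin-tooled compounds in DMSO for 18 h at 37 C.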
# [18] = qHTS assay to identify small molecule agonists of the estrogen related receptor (ERR) signaling pathway from Tox21 library (AID 1224849; calls by dose curve; also: nearly all actives have a fitted effect of over 15% in size); conditions: ERR reporter cell line, ONE-Glo luciferase, 18 h; at 92.4 µM (top of the series) unless noted
# Outline: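 Agonist signal is luciferase luminescence from an ERR reporter cell line treated 18 h at 37 C with DMSO-dissolved compounds, read 30 min after ONE-Glo addition at room temperature.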
# [19] = qHTS RealTime-Glo MT Cell Viability Assay in HEK293 cells - 32 hour (AID 1224868)
# Outline: as §4
# [20] = qHTS RealTime-Glo MT Cell Viability Assay in HepG2 cells - 8 hour (AID 1224873); also: nearly all actives have a fitted effect of over 55% in size
# Outline: as §3
# Sequence of Thyrotropin receptor (Homo sapiens) (P16473 whole entry, looked up): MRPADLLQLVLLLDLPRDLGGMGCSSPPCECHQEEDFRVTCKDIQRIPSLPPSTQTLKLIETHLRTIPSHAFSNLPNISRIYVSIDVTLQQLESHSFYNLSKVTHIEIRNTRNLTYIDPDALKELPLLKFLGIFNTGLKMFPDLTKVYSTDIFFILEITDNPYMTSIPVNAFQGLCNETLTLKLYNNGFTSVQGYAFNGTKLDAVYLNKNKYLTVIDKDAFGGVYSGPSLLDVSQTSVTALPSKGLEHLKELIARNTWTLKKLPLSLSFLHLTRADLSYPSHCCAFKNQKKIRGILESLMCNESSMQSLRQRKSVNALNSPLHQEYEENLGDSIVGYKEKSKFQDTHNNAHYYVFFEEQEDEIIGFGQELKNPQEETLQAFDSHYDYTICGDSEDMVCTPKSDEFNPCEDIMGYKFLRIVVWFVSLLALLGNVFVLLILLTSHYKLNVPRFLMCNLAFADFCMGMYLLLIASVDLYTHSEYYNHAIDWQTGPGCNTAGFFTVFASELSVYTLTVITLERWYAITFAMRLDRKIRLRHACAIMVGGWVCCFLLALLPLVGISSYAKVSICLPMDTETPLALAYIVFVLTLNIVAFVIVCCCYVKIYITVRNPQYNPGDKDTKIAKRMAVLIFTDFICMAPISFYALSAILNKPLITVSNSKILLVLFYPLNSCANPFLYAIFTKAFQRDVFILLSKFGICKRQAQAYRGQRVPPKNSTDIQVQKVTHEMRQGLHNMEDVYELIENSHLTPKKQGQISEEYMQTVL
smiles,measurement,setting,value
CN1CCN(c2c(F)cc3c(=O)c(C(=O)O)cn4c3c2OCN4C)CC1,activation,[1],-2.64% [at 19 µM]
same,"activity change, negative = cytotoxicity",[2],3.62% [at 15.8 µM]
same,activation (H2AX phosphorylation),[3],-2.48% [at 31.6 µM]
same,activation,[4],-0.337% [at 15.8 µM]
same,"activity change, negative = cytotoxicity",[5],0.372% [at 31.6 µM]
same,"activity change, negative = cytotoxicity",[6],3.52% [at 15.8 µM]
same,cytotoxicity,[7],-13.4% [at 15.8 µM]
same,"activity change, negative = cytotoxic",[8],-3.22% [at 15.8 µM]
same,cytotoxicity increase,[9],-7.47% [at 15.8 µM]
same,"activity change, negative = cytotoxicity",[10],1.07% [at 15.8 µM]
same,max response,[11],2.93%
same,activity change,[12],"-4.87% [at 15.8 µM, active compounds read high]"
same,cytotoxicity increase,[13],-5.53% [at 15.8 µM]
same,"activity change, negative = cytotoxic",[14],-0.186% [at 15.8 µM]
same,cytotoxicity,[15],-1.37% [at 15.8 µM]
same,cytotoxicity increase,[16],-7.78% [at 15.8 µM]
COC(=O)c1cc(S(N)(=O)=O)ccc1OC,Potency,[1],inactive
same,Potency,[2],inactive
same,Potency,[3],inactive
same,outcome,[4],inactive
same,Potency,[5],inactive
same,Potency,[17],inactive
same,"activity change, positive = activation",[18],-0.548% [at 42.5 µM]
same,Potency,[6],inactive
same,Potency,[19],inactive
same,Potency,[8],inactive
same,Potency,[9],inactive
same,Potency,[10],inactive
same,Potency,[20],inactive
same,max response,[11],7.1%
same,Potency,[12],inactive
same,Potency,[13],inactive
same,Potency,[14],inactive
same,Potency,[15],inactive
same,Potency,[16],inactive
CCCOC(=O)c1ccc(N)cc1,Potency,[1],inactive
same,Potency,[2],inactive
same,Potency,[3],inactive
same,outcome,[4],inactive
same,Potency,[5],inactive
same,"activity change, positive = activation",[18],-13.8% [at 42.5 µM]
same,Potency,[6],inactive
same,Potency,[7],inactive
same,Potency,[8],inactive
same,Potency,[10],inactive
same,max response,[11],-15%
same,Potency,[12],inactive
same,Potency,[13],inactive
same,Potency,[14],inactive
same,Potency,[15],inactive
same,Potency,[16],inactive
C=CCOC(=O)/C=C\C(=O)OCC=C,Potency,[1],inactive
same,Potency,[2],inactive
same,Potency,[3],inactive
same,outcome,[4],inactive
same,Potency,[5],inactive
same,Potency,[6],inactive
same,Potency,[7],inactive
same,Potency,[8],inactive
same,Potency,[9],inactive
same,Potency,[10],inactive
same,Potency,[20],inactive
same,Potency,[12],inactive
same,Potency,[13],inactive
same,Potency,[14],inactive
same,Potency,[15],inactive
same,Potency,[16],inactive
CC(=O)[C@H]1CC[C@H]2[C@@H]3C[C@H](C)C4=CC(=O)CC[C@]4(C)[C@H]3[C@@H](O)C[C@]12C,Potency,[1],inactive
same,Potency,[2],inactive
same,Potency,[3],inactive
same,outcome,[4],inactive
same,Potency,[5],inactive
same,Potency,[17],26.6 µM (active)
same,"activity change, positive = activation",[18],-35.5% [at 42.5 µM]
same,Potency,[6],inactive
same,Potency,[7],inactive
same,Potency,[8],inactive
same,Potency,[9],inactive
same,Potency,[20],inactive
same,Potency,[12],inactive
same,Potency,[13],inactive
same,Potency,[14],inactive
same,Potency,[15],inactive
same,Potency,[16],inactive
CCOC(=O)/C=C/C(=O)O,Potency,[1],inactive
same,Potency,[2],inactive
same,Potency,[3],inactive
same,Potency,[5],inactive
same,Potency,[6],inactive
same,Potency,[7],inactive
same,Potency,[8],inactive
same,Potency,[9],inactive
same,Potency,[10],inactive
same,max response,[11],16.2%
same,Potency,[12],inactive
same,Potency,[13],inactive
same,Potency,[14],inactive
same,Potency,[15],inactive
same,Potency,[16],inactive
O=C(O)C(Cc1cc(I)c(O)c(I)c1)c1ccccc1 (configuration not stated),Potency,[1],inactive
same,Potency,[2],inactive
same,Potency,[3],inactive
same,Potency,[5],inactive
same,Potency,[6],inactive
same,Potency,[19],inactive
same,Potency,[7],inactive
same,Potency,[8],inactive
same,Potency,[10],inactive
same,Potency,[20],inactive
same,max response,[11],0.775%
same,Potency,[12],inactive
same,Potency,[13],inactive
same,Potency,[14],inactive
same,Potency,[15],inactive
same,Potency,[16],inactive
Cc1ccccc1N1C(=O)c2cc(S(N)(=O)=O)c(Cl)cc2NC1C (configuration not stated),Potency,[1],inactive
same,Potency,[2],inactive
same,Potency,[3],inactive
same,Potency,[5],inactive
same,Potency,[6],inactive
same,Potency,[19],inactive
same,Potency,[7],inactive
same,Potency,[8],inactive
same,Potency,[9],inactive
same,Potency,[10],inactive
same,Potency,[20],inactive
same,max response,[11],-9.78%
same,Potency,[12],inactive
same,Potency,[13],inactive
same,Potency,[14],inactive
same,Potency,[15],inactive
same,Potency,[16],inactive
